In PubChem BioAssay AID1159580 (chemical genetic matrix, 2015):
In all, about 5,500 compounds went through this assay and about 2,000 (36%) were called active. Another 18% or so got no clear call; they are omitted. The list shows a part of the results. A number with no mark means an inactive call. Cut-off read from the data, not from the text of the source: active = normalized growth mostly below about 0.91 (no sharp cut-off); inconclusive = no clear call, values can overlap the other calls; inactive = mostly above about 0.92.

Experiment: chemical genetic growth profiling, strain panel (AID 1159580);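 note: tested at 20 µM; growth read once vehicle control cultures reached saturation at 30 °C; 1 = growth at the plate median or of vehicle wells; lower values mean less growth of the strain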
Details: growth OD
[1] = S. cerevisiae deletion strains, locus YAL013W, strain DEP1, hits give low values
[2] = S. cerevisiae deletion strains, locus YBR229C, strain ROT2, hits give low values
[3] = S. cerevisiae deletion strains, locus YDL101C, strain DUN1, hits give low values
[4] = S. cerevisiae deletion strains, locus YDR150W, strain NUM1, hits give low values
[5] = S. cerevisiae deletion strains, locus YEL061C, strain CIN8, hits give low values
[6] = S. cerevisiae deletion strains, locus YGR078C, strain PAC10, hits give low values
[7] = S. cerevisiae deletion strains, locus YHR030C, strain SLT2, hits give low values
[8] = S. cerevisiae deletion strains, locus YHR087W, strain rtc3, hits give low values
[9] = S. cerevisiae deletion strains, locus YJL187C, strain SWE1, hits give low values
[10] = S. cerevisiae deletion strains, locus YJR043C, strain POL32, hits give low values
[11] = S. cerevisiae deletion strains, locus YJR075W, strain HOC1, hits give low values
[12] = S. cerevisiae deletion strains, locus YKL190W, strain CNB1, hits give low values
[13] = S. cerevisiae deletion strains, locus YLR039C, strain RIC1, hits give low values
[14] = S. cerevisiae deletion strains, locus YLR058C, strain SHM2 (second series), hits give low values
[15] = S. cerevisiae deletion strains, locus YLR085C, strain ARP6, hits give low values
[16] = S. cerevisiae deletion strains, locus YLR262C, strain YPT6, hits give low values
[17] = S. cerevisiae deletion strains, locus YML094W, strain GIM5, hits give low values
[18] = S. cerevisiae deletion strains, locus YMR219W, strain ESC1, hits give low values
[19] = S. cerevisiae deletion strains, locus YMR263W, strain SAP30, hits give low values
[20] = S. cerevisiae deletion strains, locus YNL153C, strain GIM3, hits give low values
[21] = S. cerevisiae deletion strains, locus YNL298W, strain CLA4 (second series), hits give low values
[22] = S. cerevisiae deletion strains, locus YNL322C, strain KRE1, hits give low values
[23] = S. cerevisiae deletion strains, locus YNR030W, strain Alg12, hits give low values
[24] = S. cerevisiae deletion strains, locus YPL055C, strain LGE1, hits give low values
[25] = S. cerevisiae deletion strains, locus YPL241C, strain CIN2, hits give low values
[26] = S. cerevisiae deletion strains, locus YPR135W, strain CTF4, hits give low values

Cc1ccc(C)n1-c1ccc(C(=O)NNC(=O)c2ccc3nccnc3c2)cc1
normalized growth [1]: 0.989 | normalized growth [2]: 1 | normalized growth (S. cerevisiae deletion strains, locus YCL061C, strain MRC1, hits give low values): 1.06 | normalized growth [3]: 0.989 | normalized growth [4]: 1.04 | normalized growth [5]: 1.01 | normalized growth [6]: 1.01 | normalized growth [7]: 1.14 | normalized growth [8]: 0.986 | normalized growth [9]: 0.979 | normalized growth [10]: 1.02 | normalized growth [11]: 1.06 | normalized growth [12]: 0.991 | normalized growth [13]: 1.01 | normalized growth [14]: 0.999 | normalized growth [15]: 0.921 | normalized growth [16]: 1.11 | normalized growth [17]: 0.98 | normalized growth [18]: 0.989 | normalized growth [19]: 0.986 | normalized growth (S. cerevisiae deletion strains, locus YNL128W, strain TEP1, hits give low values): 0.991 | normalized growth [20]: 1.02 | normalized growth [21]: 0.992 | normalized growth [22]: 0.999 | normalized growth [23]: 1 | normalized growth [24]: 0.995 | normalized growth [25]: 0.976 | normalized growth [26]: 1.13 | normalized growth (S. cerevisiae strains, strain wild type, hits give low values): 0.993

Cc1ccc(C)n1-c1ccc(C(=O)NNS(=O)(=O)c2ccc(Cl)cc2)cc1
normalized growth [1]: 1.01 | normalized growth [2]: 1.01 | normalized growth [3]: 1.04 | normalized growth [4]: 0.991 | normalized growth [5]: 1.01 | normalized growth [6]: 1.01 | normalized growth [7]: 0.955 | normalized growth [8]: 1.01 | normalized growth [9]: 1.02 | normalized growth [10]: 0.999 | normalized growth [11]: 0.995 | normalized growth [12]: 0.978 | normalized growth [13]: 0.985 | normalized growth [14]: 1 | normalized growth [15]: 0.962 | normalized growth [16]: 0.98 | normalized growth [17]: 1.1 | normalized growth [18]: 1 | normalized growth [19]: 1 | normalized growth (S. cerevisiae deletion strains, locus YMR307W, strain GAS1, hits give low values): 0.979 | normalized growth [20]: 1.01 | normalized growth [21]: 0.945 | normalized growth [22]: 1 | normalized growth [23]: 0.993 | normalized growth (S. cerevisiae deletion strains, locus YOL006C, strain TOP1, hits give low values): 1.03 | normalized growth [24]: 1.01 | normalized growth [25]: 1.14 [resistant] (active) | normalized growth [26]: 0.946

Cc1cc(C(=O)NNS(=O)(=O)c2ccc(F)c(Cl)c2)nn1-c1c(Cl)cc(Cl)cc1Cl
normalized growth (S. cerevisiae deletion strains, locus YAR019C, strain CDC15, hits give low values): 0.978 | normalized growth (S. cerevisiae deletion strains, locus YBL105C, strain PKC1, hits give low values): 0.979 | normalized growth (S. cerevisiae deletion strains, locus YBR135W, strain CKS1, hits give low values): 0.985 | normalized growth (S. cerevisiae deletion strains, locus YBR136W, strain MEC1, hits give low values): 0.987 | normalized growth (S. cerevisiae deletion strains, locus YBR160W, strain CDC28, hits give low values): 0.98 | normalized growth (S. cerevisiae deletion strains, locus YDL017W, strain CDC7, hits give low values): 0.985 | normalized growth (S. cerevisiae deletion strains, locus YDL028C, strain MPS1, hits give low values): 0.985 | normalized growth [3]: 0.975 | normalized growth (S. cerevisiae deletion strains, locus YDL108W, strain KIN28, hits give low values): 0.99 | normalized growth (S. cerevisiae deletion strains, locus YDL132W, strain cdc53, hits give low values): 0.974 | normalized growth (S. cerevisiae deletion strains, locus YDL214C, strain PRR2, hits give low values): 1.04 | normalized growth (S. cerevisiae deletion strains, locus YDR052C, strain DBF4, hits give low values): 0.987 | normalized growth (S. cerevisiae deletion strains, locus YDR054C, strain cdc34, hits give low values): 0.983 | normalized growth (S. cerevisiae deletion strains, locus YDR226W, strain ADK1, hits give low values): 0.98 | normalized growth (S. cerevisiae deletion strains, locus YDR477W, strain SNF1, hits give low values): 1.03 | normalized growth (S. cerevisiae deletion strains, locus YER123W, strain YCK3, hits give low values): 1.04 | normalized growth (S. cerevisiae deletion strains, locus YER133W, strain GLC7, hits give low values): 1.04 | normalized growth (S. cerevisiae deletion strains, locus YFL009W, strain cdc4, hits give low values): 0.982 | normalized growth (S. cerevisiae deletion strains, locus YFL029C, strain CAK1, hits give low values): 0.988 | normalized growth (S. cerevisiae deletion strains, locus YFR003C, strain YPI1, hits give low values): 0.981 | normalized growth (S. cerevisiae deletion strains, locus YFR019W, strain FAB1, hits give low values): 1.02 | normalized growth (S. cerevisiae deletion strains, locus YFR028C, strain CDC14, hits give low values): 0.979 | normalized growth (S. cerevisiae deletion strains, locus YGR040W, strain KSS1, hits give low values): 1.03 | normalized growth (S. cerevisiae deletion strains, locus YGR052W, strain FMP48, hits give low values): 1.1 | normalized growth (S. cerevisiae deletion strains, locus YGR092W, strain DBF2, hits give low values): 1.02 | normalized growth [7]: 1.09 | normalized growth (S. cerevisiae deletion strains, locus YHR079C, strain IRE1, hits give low values): 1.05 | normalized growth (S. cerevisiae deletion strains, locus YHR082C, strain KSP1, hits give low values): 1.11 | normalized growth (S. cerevisiae deletion strains, locus YHR205W, strain SCH9, hits give low values): 1.04 | normalized growth (S. cerevisiae deletion strains, locus YIL147C, strain SLN1, hits give low values): 0.99 | normalized growth (S. cerevisiae deletion strains, locus YJL095W, strain BCK1, hits give low values): 1.07 | normalized growth (S. cerevisiae deletion strains, locus YJL128C, strain PBS2, hits give low values): 0.905 | normalized growth (S. cerevisiae deletion strains, locus YJL157C, strain FAR1, hits give low values): 1.03 | normalized growth (S. cerevisiae deletion strains, locus YJR016C, strain ILV3, hits give low values): 0.982 | normalized growth (S. cerevisiae deletion strains, locus YJR066W, strain TOR1 (second series), hits give low values): 1.05 | normalized growth (S. cerevisiae deletion strains, locus YJR066W, strain TOR1, hits give low values): 1.02 | normalized growth (S. cerevisiae deletion strains, locus YKL048C, strain ELM1, hits give low values): 1.01 | normalized growth (S. cerevisiae deletion strains, locus YKL067W, strain YNK1, hits give low values): 1.03 | normalized growth (S. cerevisiae deletion strains, locus YKL101W, strain HSL1, hits give low values): 1.02 | normalized growth (S. cerevisiae deletion strains, locus YKL193C, strain SDS22, hits give low values): 0.996 | normalized growth (S. cerevisiae deletion strains, locus YKL203C, strain TOR2, hits give low values): 1.13 | normalized growth (S. cerevisiae deletion strains, locus YLR113W, strain HOG1, hits give low values): 1.06 | normalized growth (S. cerevisiae deletion strains, locus YLR133W, strain CKI1, hits give low values): 1.02 | normalized growth (S. cerevisiae deletion strains, locus YLR403W, strain SFP1, hits give low values): 1.06 | normalized growth (S. cerevisiae deletion strains, locus YML070W, strain DAK1, hits give low values): 1.03 | normalized growth (S. cerevisiae deletion strains, locus YMR001C, strain CDC5, hits give low values): 0.993 | normalized growth (S. cerevisiae deletion strains, locus YMR205C, strain PFK2 (second series), hits give low values): 1.03 | normalized growth (S. cerevisiae deletion strains, locus YMR277W, strain FCP1, hits give low values): 0.978 | normalized growth (S. cerevisiae deletion strains, locus YNL006W, strain LST8, hits give low values): 0.994 | normalized growth (S. cerevisiae deletion strains, locus YNL020C, strain ARK1, hits give low values): 1.03 | normalized growth (S. cerevisiae deletion strains, locus YNL161W, strain CBK1, hits give low values): 0.988 | normalized growth (S. cerevisiae deletion strains, locus YNL183C, strain NPR1, hits give low values): 1.13 | normalized growth (S. cerevisiae deletion strains, locus YNL207W, strain RIO2, hits give low values): 0.986 | normalized growth (S. cerevisiae deletion strains, locus YNL222W, strain SSU72, hits give low values): 0.99 | normalized growth (S. cerevisiae deletion strains, locus YNL307C, strain MCK1 (second series), hits give low values): 1.04 | normalized growth (S. cerevisiae deletion strains, locus YOL078W, strain AVO1, hits give low values): 0.99 | normalized growth (S. cerevisiae deletion strains, locus YOL136C, strain PFK27, hits give low values): 1.04 | normalized growth (S. cerevisiae deletion strains, locus YOR061W, strain CKA2, hits give low values): 1.03 | normalized growth (S. cerevisiae deletion strains, locus YOR119C, strain RIO1, hits give low values): 1.08 | normalized growth (S. cerevisiae deletion strains, locus YOR231W, strain MKK1, hits give low values): 1.03 | normalized growth (S. cerevisiae deletion strains, locus YOR329C, strain SCD5, hits give low values): 0.985 | normalized growth (S. cerevisiae deletion strains, locus YPL031C, strain PHO85, hits give low values): 1.04 | normalized growth (S. cerevisiae deletion strains, locus YPL153C, strain RAD53, hits give low values): 1.03 | normalized growth (S. cerevisiae deletion strains, locus YPL204W, strain HRR25, hits give low values): 1.04 | normalized growth (S. cerevisiae deletion strains, locus YPL209C, strain IPL1, hits give low values): 0.987 | normalized growth (S. cerevisiae deletion strains, locus YPL256C, strain CLN2, hits give low values): 1.02 | normalized growth (S. cerevisiae deletion strains, locus YPR025C, strain CCL1, hits give low values): 0.981 | normalized growth (S. cerevisiae deletion strains, locus YPR106W, strain ISR1, hits give low values): 0.98 | normalized growth (S. cerevisiae deletion strains, locus YPR111W, strain DBF20, hits give low values): 0.964 | normalized growth (S. cerevisiae deletion strains, strain NNK1, hits give low values): 0.986 | normalized growth (S. cerevisiae deletion strains, strain TSCII, hits give low values): 0.995
